In PubChem BioAssay AID1159580 (chemical genetic matrix, 2015):
Values joined by “and” are separate entries in the source; they are usually repeats but may differ in a detail not shown here. Equal entries are not always repeated. Screen size: about 5,500 compounds; about 2,000 (36%) were called active. Roughly 18% stayed inconclusive and do not appear here. No stated cut-off is given here; in the data, active means normalized growth mostly below about 0.91 (no sharp cut-off); inconclusive means no clear call, values can overlap the other calls; inactive means mostly above about 0.92. This is one part of the list.

Assay: chemical genetic growth profiling, strain panel (AID 1159580);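 further: tested at 20 µM; growth read once vehicle control cultures reached saturation at 30 °C; 1 = growth at the plate median or of vehicle wells; lower values mean less growth of the strain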
Conditions: S. cerevisiae deletion strains, growth OD

Measured: normalized growth

CC(C)CCCC(C)C1CCC2C3=CC[C@H]4C[C@@H](O)CC[C@]4(C)C3CC[C@@]21C (some centres not stated)
inactive: locus YAL021C, strain ccr4, hits give low values 0.965 | locus YAL026C, strain drs2, hits give low values 0.965 | locus YAL030W, strain snc1, hits give low values 0.985 | locus YBL061C, strain skt5, hits give low values 0.991 | locus YBR009C, strain hhf1, hits give low values 1.02 | locus YBR021W, strain FUR4, hits give low values 1.02 | locus YBR023C, strain chs3, hits give low values 0.961 | locus YBR171W, strain sec66, hits give low values 0.968 | locus YBR229C, strain ROT2, hits give low values 1.02 | locus YBR231C, strain swc5, hits give low values 0.967 | locus YBR279W, strain paf1, hits give low values 0.991 | locus YCL011C, strain gbp2, hits give low values 0.974 | locus YCL016C, strain dcc1, hits give low values 0.979 | locus YCL029C, strain bik1, hits give low values 0.994 | locus YCL061C, strain MRC1, hits give low values 0.986 | locus YCL069W, strain vba3, hits give low values 0.989 | locus YCR088W, strain abp1, hits give low values 0.983 | locus YDL005C, strain med2, hits give low values 0.997 | locus YDL035C, strain GPR1, hits give low values 0.996 | locus YDL040C, strain nat1, hits give low values 0.965 | locus YDL074C, strain BRE1, hits give low values 0.965 | locus YDL101C, strain DUN1, hits give low values 1.02 | locus YDL185W, strain tfp1, hits give low values 1 | locus YDL192W, strain arf1, hits give low values 0.981 | locus YDR001C, strain nth1, hits give low values 0.985 | locus YDR069C, strain doa4, hits give low values 0.98 | locus YDR101C, strain arx1, hits give low values 0.988 | locus YDR150W, strain NUM1, hits give low values 1.04 | locus YDR159W, strain sac3, hits give low values 1.01 | locus YDR162C, strain NBP2, hits give low values 0.958 | locus YDR195W, strain ref2 1.03 | locus YDR297W, strain sur2, hits give low values 0.975 | locus YDR318W, strain mcm21, hits give low values 1.01 | locus YDR334W, strain swr1, hits give low values 0.948 | locus YDR335W, strain msn5, hits give low values 0.967 | locus YDR388W, hits give low values 0.994 | locus YDR392W, strain spt3, hits give low values 0.863 | locus YDR502C, strain sam2, hits give low values 0.977 | locus YEL003W, strain gim4, hits give low values 0.976 | locus YEL037C, strain rad23, hits give low values 0.975 | locus YEL061C, strain CIN8 (second series), hits give low values 0.978 | locus YEL061C, strain CIN8, hits give low values 1.01 | locus YER015W, strain faa2, hits give low values 0.985 | locus YER016W, strain bim1, hits give low values 0.998 | locus YER110C, hits give low values 0.985 | locus YER111C, strain swi4, hits give low values 0.977 | locus YER155C, strain BEM2 (second series), hits give low values 0.973 | locus YER155C, strain BEM2, hits give low values 1.01 | locus YER167W, strain BCK2, hits give low values 1.06 | locus YFR010W, strain ubp6, hits give low values 0.983 | locus YGL078C, strain dbp3, hits give low values 0.982 | locus YGL086W, strain mad1, hits give low values 0.996 | locus YGL167C, strain pmr1, hits give low values 0.98 | locus YGL173C, strain kem1, hits give low values 0.968 | locus YGL227W, strain vid30, hits give low values 0.991 | locus YGL240W, strain doc1, hits give low values 0.984 | locus YGL248W, strain PDE1, hits give low values 1.03 | locus YGR135W, strain pre9, hits give low values 0.982 | locus YGR252W, strain gcn5, hits give low values 0.944 | locus YHR013C, strain ard1, hits give low values 0.957 | locus YHR027C, strain rpn1, hits give low values 0.973 | locus YHR030C, strain SLT2, hits give low values 1.01 and 0.993 | locus YHR079C, strain IRE1 (second series), hits give low values 1 | locus YHR079C, strain IRE1, hits give low values 1.02 | locus YHR094C, strain hxt1, hits give low values 0.988 | locus YHR129C, strain ARP1, hits give low values 1.01 | locus YHR142W, strain chs7, hits give low values 0.886 | locus YHR200W, strain rpn10, hits give low values 1.01 | locus YIL066C, strain RNR3, hits give low values 1.03 | locus YIL073C, strain SPO22, hits give low values 1.05 | locus YIL125W, strain kgd1, hits give low values 0.999 | locus YIR030C, strain dcg1, hits give low values 0.994 | locus YJL092W, strain hpr5, hits give low values 0.976 | locus YJL095W, strain BCK1 (second series), hits give low values 0.991 | locus YJL095W, strain BCK1, hits give low values 0.946 and 1 | locus YJL115W, strain asf1, hits give low values 0.966 | locus YJL129C, strain trk1, hits give low values 0.905 | locus YJL134W, strain LCB3, hits give low values 0.989 | locus YJL154C, strain vps35, hits give low values 0.995 | locus YJL164C, strain tpk1, hits give low values 0.956 | locus YJL166W, strain qcr8, hits give low values 0.971 | locus YJL168C, strain set2, hits give low values 0.995 | locus YJL187C, strain SWE1 (second series), hits give low values 0.994 | locus YJL187C, strain SWE1, hits give low values 0.985 | locus YJR043C, strain POL32, hits give low values 1.05
active: locus YDR137W, strain rgp1, hits give low values 0.823 | locus YGL253W, strain hxk2, hits give low values 0.909
